According to PubChem BioAssay (EPA / NIEHS):
Calls of active or inactive are those of the source. How the source made its calls: active means hit-call score of the fitted dose curve at least 0.9, where 1 is the maximum; inactive means score below 0.9.

Key:
Conditions in all cases: mRNA level, 48 h; actives raise or lower the signal
[1] = read-out: Glutamate-cysteine ligase regulatory (GCLM), GCLM (gene 2730); experiment: LTEA_HepaRG_GCLM: Life Technologies and Expression Analysis (LTEA) Assay for Glutamate-cysteine ligase regulatory (GCLM) using HepaRG (AID 2283500)
Summary of the method: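 HepaRG, 48 h dosing, 100 uM top, half-log x8, 0.5% DMSO vehicle. Readout: GCLM mRNA by TaqMan qRT-PCR, housekeeping-normalized (ACTB/GAPDH/POLR2A). Curves fit bidirectionally vs DMSO baseline.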

[2] = read-out: Glutathione S-transferase M3 (GSTM3), GSTM3 (gene 2947); experiment: LTEA_HepaRG_GSTM3: Life Technologies and Expression Analysis (LTEA) Assay for Glutathione S-transferase M3 (GSTM3) using HepaRG (AID 2283501)
Summary of the method: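 Expression of GSTM3 is determined by qRT-PCR in human liver HepaRG cells treated 48 h with an 8-point half-log range from 100 uM in 0.5% DMSO.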

[3] = read-out: Heat shock 70 kDa protein 1 (HSPA1A), gene 3303; experiment: LTEA_HepaRG_HSPA1A: Life Technologies and Expression Analysis (LTEA) Assay for Heat shock 70 kDa protein 1 (HSPA1A) using HepaRG (AID 2283502)
Summary of the method: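 HepaRG, 48 h exposure, 8-pt half-log CRC from 100 uM in 0.5% DMSO, duplicates. Readout: TaqMan qRT-PCR of HSPA1A mRNA, housekeeping-normalized (ACTB/GAPDH/POLR2A). Bidirectional fit vs 0.5% DMSO baseline.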

[4] = read-out: 3-Hydroxy-3-Methylglutaryl-CoA Synthase 2 (HMGCS2), HMGCS2 (gene 3158); experiment: LTEA_HepaRG_HMGCS2: Life Technologies and Expression Analysis (LTEA) Assay for 3-Hydroxy-3-Methylglutaryl-CoA Synthase 2 (HMGCS2) using HepaRG (AID 2283504)
Summary of the method: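 This steatosis marker was read as HMGCS2 mRNA change in HepaRG cells treated 48 h with up to 100 uM chemical. Normalisation used housekeeping genes; activity in either direction was fitted relative to 0.5% DMSO vehicle.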

[5] = read-out: HGF (gene 3082); experiment: LTEA_HepaRG_HGF: Life Technologies and Expression Analysis (LTEA) Assay for Hepatocyte Growth Facto (HGF) using HepaRG (AID 2283505)
Summary of the method: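 Using HepaRG monolayers kept in 0.5% DMSO, chemicals were tested in duplicate over eight half-log concentrations from 100 uM for 48 h. Endpoint: HGF mRNA change relative to DMSO, normalized to ACTB/GAPDH/POLR2A.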

[6] = read-out: Insulin Like Growth Factor 1 (IGF1), IGF1 (gene 3479); experiment: LTEA_HepaRG_IGF1: Life Technologies and Expression Analysis (LTEA) Assay for Insulin Like Growth Factor 1 (IGF1) using HepaRG (AID 2283506)
Summary of the method: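 qRT-PCR readout of IGF1 mRNA, normalized to three housekeeping genes, after 48 h chemical exposure of HepaRG cells. Concentrations: 8-point half-log series, top 100 uM, 0.5% DMSO vehicle. Gain or loss fitted against DMSO baseline.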

[7] = read-out: Intercellular Adhesion Molecule 1 (ICAM1), ICAM1 (gene 3383); experiment: LTEA_HepaRG_ICAM1: Life Technologies and Expression Analysis (LTEA) Assay for Intercellular Adhesion Molecule 1 (ICAM1) using HepaRG (AID 2283507)
Summary of the method: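 Using the human liver line HepaRG, compounds are tested in duplicate over 48 h at concentrations up to 100 uM. Expression is determined by TaqMan qRT-PCR, normalized to endogenous controls, and analysed relative to 0.5% DMSO vehicle.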

[8] = read-out: Insulin-like growth factor-binding protein 1 (IGFBP1), IGFBP1 (gene 3484); experiment: LTEA_HepaRG_IGFBP1: Life Technologies and Expression Analysis (LTEA) Assay for Insulin-like growth factor-binding protein 1 (IGFBP1) using HepaRG (AID 2283508)
Summary of the method: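 HepaRG, 48 h, 8 conc. (max 100 uM, half-log), duplicates, 0.5% DMSO. Readout: TaqMan qRT-PCR, ACTB/GAPDH/POLR2A normalisation. Fit: bidirectional vs DMSO.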

[9] = read-out: Interleukin 6 (IL6), IL6 (gene 3569); experiment: LTEA_HepaRG_IL6: Life Technologies and Expression Analysis (LTEA) Assay for Interleukin 6 (IL6) using HepaRG (AID 2283509)
Summary of the method: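 Changes in IL6 mRNA, up or down relative to 0.5% DMSO controls, were derived from concentration-response curves in human HepaRG cells treated for 48 h at up to 100 uM, with ACTB, GAPDH and POLR2A as normalizers.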

[10] = read-out: Hypoxia-inducible factor 1-alpha (Homo sapiens) (UniProt Q16665); experiment: LTEA_HepaRG_HIF1A: Life Technologies and Expression Analysis (LTEA) Assay for Hypoxia-inducible factor 1 (HIF1A) Trancription factor using HepaRG (AID 2283503)
Summary of the method: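 Gain- or loss-of-signal HIF1A mRNA changes are fitted against a DMSO baseline. HepaRG cultures receive eight concentrations, highest 100 uM, for 48 h in serum-free induction medium with 0.5% DMSO.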

Chain of Hypoxia-inducible factor 1-alpha (Homo sapiens) (Q16665 whole entry, looked up): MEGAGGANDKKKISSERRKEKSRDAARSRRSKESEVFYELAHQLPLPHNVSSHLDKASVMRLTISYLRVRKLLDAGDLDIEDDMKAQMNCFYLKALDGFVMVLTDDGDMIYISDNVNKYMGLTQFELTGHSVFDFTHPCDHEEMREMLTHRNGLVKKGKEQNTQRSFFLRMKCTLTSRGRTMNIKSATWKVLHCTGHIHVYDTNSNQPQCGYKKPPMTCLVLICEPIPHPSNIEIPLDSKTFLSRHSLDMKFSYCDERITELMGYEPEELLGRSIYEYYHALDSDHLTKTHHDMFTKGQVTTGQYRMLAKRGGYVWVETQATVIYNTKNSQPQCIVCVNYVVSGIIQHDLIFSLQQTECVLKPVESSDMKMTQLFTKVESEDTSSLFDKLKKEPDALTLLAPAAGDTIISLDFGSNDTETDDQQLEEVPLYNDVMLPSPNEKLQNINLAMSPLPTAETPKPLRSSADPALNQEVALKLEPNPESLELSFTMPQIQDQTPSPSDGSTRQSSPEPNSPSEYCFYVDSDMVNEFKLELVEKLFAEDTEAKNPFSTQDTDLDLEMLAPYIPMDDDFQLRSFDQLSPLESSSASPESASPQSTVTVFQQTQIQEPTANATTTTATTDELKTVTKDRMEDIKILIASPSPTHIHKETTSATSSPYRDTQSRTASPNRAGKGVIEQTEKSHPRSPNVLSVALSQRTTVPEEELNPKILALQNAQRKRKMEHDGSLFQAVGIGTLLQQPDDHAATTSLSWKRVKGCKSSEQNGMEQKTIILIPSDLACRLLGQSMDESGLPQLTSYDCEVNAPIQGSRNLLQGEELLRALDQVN

| Compound | outcome [1] | outcome [2] | outcome [3] | outcome [4] | outcome [5] | outcome [6] | outcome [7] | outcome [8] | outcome [9] | outcome [10] | AC50 [1] | AC50 [3] | AC50 [10] | AC50 [4] | AC50 [6] | AC50 [7] | AC50 [8] | AC50 [9] | AC50 [5] |
| --- | --- | --- | --- | --- | --- | --- | --- | --- | --- | --- | --- | --- | --- | --- | --- | --- | --- | --- | --- |
| Oc1cccc2cccnc12 | inactive | inactive | inactive | inactive | inactive | inactive | inactive | inactive | inactive | – | – | – | – | – | – | – | – | – | – |
| C[C@]12CCC(=O)C[C@@H]1CC[C@@H]1[C@@H]2CC[C@]2(C)[C@@H](O)CC[C@@H]12 | inactive | inactive | inactive | inactive | inactive | inactive | inactive | inactive | inactive | inactive | – | – | – | – | – | – | – | – | – |
| CC(C)(c1ccccc1)c1ccc(O)c(C(C)(C)c2ccccc2)c1 | – | inactive | – | – | inactive | – | – | inactive | inactive | – | 50 µM (active) | 50 µM (active) | 90.2 µM (active) | 71.5 µM (active) | 50 µM (active) | 50 µM (active) | – | – | – |
| NC(=O)O | inactive | inactive | inactive | inactive | inactive | inactive | inactive | inactive | inactive | inactive | – | – | – | – | – | – | – | – | – |
| ClC1(Cl)C2(Cl)C3(Cl)C4(Cl)C(Cl)(Cl)C5(Cl)C3(Cl)C1(Cl)C5(Cl)C24Cl (stereo not drawn) | inactive | inactive | inactive | inactive | inactive | inactive | inactive | inactive | inactive | inactive | – | – | – | – | – | – | – | – | – |
| O=C(O)C(F)(F)C(F)(F)C(F)(F)C(F)(F)C(F)(F)C(F)(F)C(F)(F)C(F)(F)C(F)(F)C(F)(F)F | inactive | inactive | inactive | inactive | inactive | inactive | inactive | inactive | inactive | inactive | – | – | – | – | – | – | – | – | – |
| C=CC(=O)OCCCCCC(C)C | inactive | inactive | inactive | inactive | inactive | inactive | inactive | inactive | inactive | inactive | – | – | – | – | – | – | – | – | – |
| O=c1[nH]c(=O)[nH]c(=O)[nH]1 | inactive | inactive | inactive | inactive | inactive | inactive | inactive | inactive | inactive | inactive | – | – | – | – | – | – | – | – | – |
| O=C1C2(Cl)C3(Cl)C4(Cl)C(Cl)(Cl)C5(Cl)C3(Cl)C1(Cl)C5(Cl)C24Cl (stereo not drawn) | – | inactive | – | – | inactive | – | – | – | – | – | 88.5 µM (active) | 91.9 µM (active) | 92.5 µM (active) | 24.2 µM (active) | 23.8 µM (active) | 91.4 µM (active) | 84 µM (active) | 91.7 µM (active) | – |
| O=C(O)C(F)(F)C(F)(F)C(F)(F)C(F)(F)C(F)(F)C(F)(F)F | inactive | inactive | inactive | – | inactive | inactive | inactive | inactive | inactive | inactive | – | – | – | 22 µM (active) | – | – | – | – | – |
| Cc1ccccc1N | inactive | inactive | inactive | inactive | inactive | inactive | inactive | inactive | inactive | inactive | – | – | – | – | – | – | – | – | – |
| C=C(C)C(=O)[O][Sn]([CH2]CCC)([CH2]CCC)[CH2]CCC | – | inactive | – | – | – | – | – | – | – | – | 88.7 µM (active) | 89.6 µM (active) | 5.19 µM (active) | 2.69 µM (active) | 1.2 µM (active) | 2.12 µM (active) | 2.66 µM (active) | 3.28 µM (active) | 72 µM (active) |
| CC(=O)[O][Hg][c]1ccccc1 | – | inactive | – | – | – | – | – | – | – | inactive | 23 µM (active) | 50 µM (active) | – | 23.3 µM (active) | 23.1 µM (active) | 0.558 µM (active) | 4.6 µM (active) | 16 µM (active) | 2.1 µM (active) |
| Cn1sc(Cl)cc1=O | inactive | inactive | inactive | inactive | inactive | inactive | inactive | inactive | inactive | inactive | – | – | – | – | – | – | – | – | – |
| CC(C)(C)CC(C)(C)c1ccc(O)cc1 | inactive | inactive | inactive | inactive | inactive | inactive | inactive | – | inactive | inactive | – | – | – | – | – | – | – | – | – |
| CN(C)N=O | inactive | inactive | inactive | inactive | inactive | inactive | inactive | inactive | inactive | inactive | – | – | – | – | – | – | – | – | – |
